TRHR ag: qHTS for Small Molecule Agonists and Allosteric Enhancers of Human TRH Receptor: Primary Screen for Agonists | Thyrotropin-releasing hormone receptor (Homo sapiens), P34981 | TRHR cells, calcium flux fluo-8, FDSS agonist mode | activation, % at 2 µM | 360,000 tested, 0.18% active | AID 493084, 2011
Target sequence (P34981 whole entry, looked up): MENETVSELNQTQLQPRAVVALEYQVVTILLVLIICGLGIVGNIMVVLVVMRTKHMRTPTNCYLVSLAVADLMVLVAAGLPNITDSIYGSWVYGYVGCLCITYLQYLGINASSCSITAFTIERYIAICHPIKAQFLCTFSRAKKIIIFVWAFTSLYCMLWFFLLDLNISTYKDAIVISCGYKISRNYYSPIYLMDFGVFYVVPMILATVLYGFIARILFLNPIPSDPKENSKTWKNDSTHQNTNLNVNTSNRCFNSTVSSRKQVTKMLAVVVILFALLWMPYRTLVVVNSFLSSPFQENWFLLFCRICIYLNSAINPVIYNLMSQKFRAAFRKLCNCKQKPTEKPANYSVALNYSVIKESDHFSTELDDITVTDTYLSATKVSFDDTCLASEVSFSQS
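TRHR-expressing cells, plated overnight in medium with 10% serum, were loaded with fluo-8 calcium dye at room temperature. After a 10 s baseline, library compound was pin-added and calcium release was recorded kinetically (ex 480/em 530) as agonist response.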
D1 PAM: Potentiators of Human D1 Dopamine Receptor: qHTS; D(1A) dopamine receptor (Homo sapiens), P21728; HEK293 TREx D1 cells, calcium flux, dopamine EC20 potentiation; 360,000 tested, 0.036% active; potentiation, % at 10 µM; in the data active = potentiation above about 30%
TRHR PAM: qHTS for Small Molecule Agonists and Allosteric Enhancers of Human TRH Receptor: Primary Screen for Enhancers. 360,000 tested, 0.66% active. enhancement, % at 2 µM. Thyrotropin-releasing hormone receptor (Homo sapiens), P34981. TRHR cells, fluo-8 calcium fluorescence, EC20 TRH enhancement; in the data active = enhancement above about 30%
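Enhancer read-out: after compound pinning and an initial kinetic agonist-mode read, an EC20 of TRH (10 nM final) was injected and fluo-8 calcium signal (Ex 480/Em 530) followed at 1 s/cycle for 100 cycles in TRHR-expressing cells.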
D1 antag: Antagonist of Human D 1 Dopamine Receptor: qHTS | D(1A) dopamine receptor (Homo sapiens), P21728 | HEK293 TREx D1 cells, calcium flux, dopamine EC80; hits give low values | activity change, negative = inhibition, % at 10 µM | 360,000 tested, 3.2% active; in the data active = activity change below about -30%
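After overnight tetracycline induction at 30 C, force-coupled D1 HEK293 cells took up a no-wash calcium dye at room temperature. Compounds were added and monitored 180 s, and the response to EC80 dopamine was then recorded.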
GRP78 ERSR act: qHTS for Inducers of the Endoplasmic Reticulum Stress Response (ERSR) in Human Glioma: qHTS. U87-MG GRP78 promoter luciferase reporter, 16 h. Potency, µM, actives largely listed as activators. 420,000 tested, 0.02% active; active = well fitted activation curve with a large enough effect; also: series mostly up to about 76 µM; nearly all actives have a fitted effect of over 35% in size
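ERSR induction read as luciferase luminescence (Bright-Glo, 10 min at room temperature) in stably transfected human U87-MG glioma cells exposed to compounds for 16 h, using GRP78 as sensor.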
D1 agonist: Allosteric Agonists of the Human D1 Dopamine Receptor: qHTS; 360,000 tested, 1% active; HEK293 T-REx D1 cells, calcium flux, agonist mode; activation, % at 2 µM; D(1A) dopamine receptor (Homo sapiens), P21728
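Tetracycline-induced HEK293 TREx D1 cells, force-coupled to calcium signalling, were dye-loaded with a no-wash calcium kit. Compound was pin-added after a 10 s baseline. Fluorescence was read kinetically at 1 cycle/s for 180 s, with calcium rises flagged as agonism.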
A number is an active result; i = inactive; ? = inconclusive; nt = no result given; ! = not confirmed by another sample. Only some compounds are listed: those with a hit (about 4% of all), similar ones and a draw of the others. Rule as the data show it, unless noted: active = activation above about 30%; inactive = the rest.

SMILES	TRHR ag	D1 PAM	TRHR PAM	D1 antag	GRP78 ERSR act	D1 agonist
O=C(Nc1cccc(-c2ccc(N3CCCCC3)nn2)c1)C(F)(F)F	i	i	i	-33	i	i
Oc1ccc(-c2csc(Nc3ccccn3)n2)cc1	i	i	i	-79.3	i	i
CSc1ccccc1OC1CCN(Cc2ccccc2)CC1	i	i	i	-88	i	i
S=C(NCCCN1CCOCC1)N1CCN(c2ccccc2)CC1	i	i	i	i	i	i
Cc1ccc(CC(=O)Nc2ncc([N+](=O)[O-])s2)cc1	i	i	i	-39	i	i
Fc1ccccc1N1CCN(CCCc2ccccc2)CC1	i	i	i	-63.2	i	i
CC(C)=CCN1CCN(Cc2ccc(C#CC(C)(C)O)s2)CC1CCO (stereo not given)	i	i	i	-37	i	i
O=C1c2ccccc2-c2onc3ccc(NCc4ccco4)c1c23	62.6	i	i	i	i	121.7
COC(=O)c1cc(NC(=O)c2ccccc2F)cc(C(=O)OC)c1	i	i	i	-31.6	i	i
CSCCC(C(=O)Nc1c(C)cccc1C)N(C)CCc1ccccc1 (stereo not given)	nt	nt	nt	nt	i	nt
COc1ccccc1NC(=O)CNC(=O)Cn1c(C)cc2ccccc2c1=O	i	i	i	-65	i	i
C/C=C(\C)C(=O)Nc1cccc(C2=NOC3(C2)C[C@H](C(N)=O)N(C(=O)CC#N)C3)c1 (stereo not given in full)	i	i	i	-48.3	i	i
CCc1nnc(NS(=O)(=O)c2ccc(NC(=S)NC(=O)c3ccc(OC)cc3)cc2)s1	i	i	i	-31.5	i	i
Cc1cccc(N(C)S(=O)(=O)c2ccc(-c3cc(C)no3)s2)c1	i	i	i	i	i	32.5!
CCOc1ccc(-c2csc(NC(=O)C3CCCO3)n2)cc1 (stereo not given)	i	i	i	-54	i	i
CCC(C)NS(=O)(=O)c1ccc(OCC(=O)Nc2ccc3c(c2)OCCO3)cc1 (stereo not given)	i	i	i	-43.3	i	i
Cc1ccccc1C(=O)N1CC/C(=N/OS(=O)(=O)O)c2ccc(Cl)cc21	nt	nt	nt	nt	i	nt
O=C(NCCCN1CCN(c2ccccc2)CC1)c1sc2ncccc2c1-n1cccc1	i	i	i	i	i	i
Nc1cccc(/C=C/c2ccncc2)c1	i	i	i	-41.4	i	i
COc1cc2c(NC3CCN(C(C)C)CC3)nc(N3CCCN(C)CC3)nc2cc1OCCOCCN1CCCC1	nt	nt	nt	nt	i	nt
COc1cccc(Oc2ccc(S(=O)(=O)N3CCCC3)cc2[N+](=O)[O-])c1	i	i	31.8	i	i	i
Cc1cc(C(=O)NN=C(Cc2ccccc2)Cc2ccccc2)c(C)o1	i	i	i	i	i	i
COc1cc(OC)cc(-c2cc3nc(C)c(CCC(=O)Nc4ccc(F)c(Cl)c4)c(C)n3n2)c1	i	i	i	i	i	i
CCOC(=O)C1=C(O)/C(=C/c2ccc(OCC(=O)O)c(OCC)c2)SC1=Nc1ccccc1	i	i	i	i	i	i
Cc1ccc(SCc2nnc(NC(=O)c3ccccc3)s2)cc1	i	i	i	-42	i	i
SMILES	TRHR ag	D1 PAM	TRHR PAM	D1 antag	GRP78 ERSR act	D1 agonist
Cc1cc(C)n2c(Nc3ccccc3)c(-c3ccccc3)nc2n1	i	i	i	i	i	i
COc1ccc(/C=N/NC(=O)C(Cc2c[nH]c3ccccc23)NC(=O)OCC(C)C)cc1[N+](=O)[O-] (stereo not given)	i	i	i	i	i	i
Cn1c(=O)c2c(ncn2CC(O)CNc2ccc(Br)cc2)n(C)c1=O (stereo not given)	i	i	i	-32	i	i
COc1cccc(CC(NC(C)=O)C(=O)NC2CCN(S(=O)(=O)c3ccc(F)cc3)CC2)c1OC (stereo not given)	i	i	i	i	i	i
COc1cccc(NC(=O)N2CCC(n3nnc4ccccc43)CC2)c1	i	i	i	-46.7	i	i
Cn1c(=O)nc2n(Cc3ccccc3)c3ccccc3cc-2c1=O	i	i	31	i	i	i
CCC(=O)OC1C(N(C)C)CC(C)O[C@H]1O[C@H]1[C@H](C)[C@@H](O[C@H]2CC(OC)[C@@H](O)C(C)O2)[C@H](C)C(=O)O[C@@H](CC)[C@](C)(O)[C@@H](O)[C@H](C)C(=O)[C@@H](C)C[C@]1(C)O (stereo not given in full)	nt	nt	nt	nt	i	nt
CCCn1ccc2c(OCC(=O)Nc3cc(C)ccc3C)cccc2c1=O	i	i	i	nt	i	46
O=C(CCCN=C1NS(=O)(=O)c2ccccc21)OCC(=O)c1ccccc1	i	i	i	-30	i	i
CC(C)n1nc(C(=O)Nc2ccc3c(c2)OCO3)c2ccccc2c1=O	i	nt	i	-32.5	i	i
COc1ccnc2c1c(=O)n(Cc1cccc(Cl)c1)c(=O)n2C	i	i	i	i	i	i
COc1ccc(OC)c(NC(=O)NNC(=O)COc2ccc([N+](=O)[O-])cc2)c1	i	i	i	-49	i	i
O=C(O)CCC/C=C\C[C@@H]1CO[C@H](C(F)(F)F)O[C@@H]1c1ccccc1O	nt	nt	nt	nt	i	nt
O=C(Nc1c(-c2ccccc2)nc2ccccn12)c1ccc(Br)cc1	i	i	i	i	i	i
Nc1c(C(=O)c2ccccc2)sc2snc(SCC(=O)c3ccccc3)c12	i	i	i	i	?	108
O=C(CSc1ccccc1)NNC(=O)c1ccncc1	i	i	31.6	i	i	i
CCOc1ccccc1NC(=S)N1CCN(c2ccc(O)cc2)CC1	i	i	i	i	i	i
CCC(=O)Nc1cccc(-c2ccc(N3CCC(C)CC3)nn2)c1	i	i	i	i	i	i
CCCCNC(=S)Nc1ccc(C(F)(F)F)cc1	i	i	i	-33	i	i
O=C(CCN1Cc2ccccc2OC(c2ccccc2F)C1)N1CCC(N2CCCC(O)C2)CC1 (stereo not given)	nt	nt	nt	nt	i	nt
CN(CC(=O)Nc1cccc(F)c1)C(=O)CSc1nc2ccccc2s1	i	i	i	i	i	i
COc1cc(CNCCO)cc(Br)c1OCc1ccccc1Cl	i	i	i	i	i	69
Cc1ccc(CNc2ncnc3c2cnn3-c2ccccc2)cc1	i	i	i	i	i	53
CCN(CC(=O)NCc1ccc(F)cc1)C(=O)c1ccc(Cl)cc1	i	i	i	i	i	i

Compound activity as filed in PubChem BioAssay.
